Unmarked numbers belong to inactive results. Calls follow the shape of the dose curve; as a rule, active = well fitted activation curve with a large enough effect in the repeat runs; inconclusive = weak or mixed curves; inactive = flat fitted curve, though single readings scatter.
assay: A CellTox Green Cytotoxicity Assay to monitor cytotoxicity in HepG2 cells - 0 hour (AID 1224882); details: CellTox Green fluorescence; series mostly up to 76.8 µM; cytotoxicity: at the top concentration; also: nearly all actives have a fitted effect of over 35% in size
Description: National Center for Advancing Translational Sciences [NCATS]
NIH Chemical Genomics Center [NCGC]
U.S. Environmental Protection Agency [EPA]
National Institutes of Environmental Health Sciences [NIEHS]
National Toxicology Program [NTP]
Cell-based models are critical for drug discovery. Determining the natural cytotoxic effects resulting from test compounds is an essential research activity. A CellTox Green Cytotoxicity Assay to monitor cytotoxicity in real time of continues cell culture during 40 hours of the compound treatment was used to screen Tox21 10K library compounds in HepG2 cells. CellTox Green Cytotoxicity Assay is a nonlytic, homogeneous, biofluorescent method to measure cytotoxicity in cell culture after experimental manipulation. The assay system uses a proprietary asymmetric cyanine dye that is excluded from viable cells but preferentially stains the dead cell's DNA. […] Viable cells produce no appreciable increases in fluorescence. Therefore, the fluorescence signal produced by the binding interaction with dead cell DNA is proportional to cytotoxicity.
The mixture of HepG2 cell suspension and reagents were dispensed at 600cells/6 ul/well in 1536-well tissue culture treated black solid bottom plates using a Multidrop dispenser. After the assay plates were incubated at a 37 C/5% CO2 incubator for 5 hours, 23 nL of compounds dissolved in DMSO, positive and negative controls was transferred to the assay plate by a pintool work station. The plates were incubated at 37 C for 40 hours. The fluorescence intensity were measured at 0h, 8h, 16h, 24h, 32h and 40h time points using ViewLux plate reader during compound treatment.
% is scaled to controls: 0 for no effect and ±100 for the full control effect.

| Compound | cytotoxicity |
| --- | --- |
| O=C(O)CCCCCC(=O)O | -0.167% |
| CCCCCCCCCCCCCBr | 4.69% |
| CCCCOC(=O)C(C)O (stereo not given) | -8.54% |
| C=Cc1ccc(C(C)(C)C)cc1 | 7.72% |
| COC(=O)c1cc(Cl)cc(Cl)c1 | -2.86% |
| CC(C)=CCC/C(C)=C/COC=O | -0.591% |
| Cc1c(C(=O)c2c[nH]n(C)c2=O)ccc(S(C)(=O)=O)c1C1=NOCC1 | -3.72% [at 35.3 µM] |
| C=CC/C=C/C | -0.207% |
| c1ccc(-c2nn[nH]n2)cc1 | 3.6% |
| C[C@@H](O)C(=O)O | 3.88% |
| O=C1OCCO1 | -1.03% |
| C/C(=C1\CCOC(=O)S1)N(C=O)Cc1cnc(C)nc1N | -1.2% [at 35.3 µM] |
| C=C(C)C1CC=C(C)C(=O)C1 (stereo not given) | 0.0614% |
| Cc1ccc(C(=O)O)cc1[N+](=O)[O-] | 0.0939% |
| CCCCCCCCCCCCCCC(=O)NC(CO)CCCCCCCCCCCCCC (stereo not given) | -0.817% |
| COC(C)(OC)OC | 1.07% |
| C=CC(=O)CCCCC | -8.41% |
| C=C(C)[C@@H]1CC=C(C)C(=O)C1 | 7.4% |
| OCCN1CCOCC1 | -3.61% |
| ONc1ccccc1 | -9.05% |

| Compound | cytotoxicity |
| --- | --- |
| CC(C)CO | 0.0249% |
| CNCCS(=O)(=O)O | 2.88% |
| CN1CCOC(c2ccccc2)c2ccccc2C1 (stereo not given) | 18.2% [at 35.3 µM] |
| CN(C)CCCCl | -5.34% |
| CC(=O)C(C)O (stereo not given) | 2.05% |
| Cc1cccc(Cl)c1 | -1.09% |
| CCCCOCCOC(=O)COc1ccc(Cl)cc1Cl | 0.974% |
| N#Cc1cscn1 | 0.237% |
| Nc1nnnn1-c1ccccc1 | -3.05% [at 35.3 µM] |
| CC(O)COC(C)(C)C (stereo not given) | 6.76% |
| CCn1cc(C(=O)O)c(=O)c2cnc(N3CCCC3)nc21 | 3.1% [at 6.97 µM] |
| CCCCCC(C)O (stereo not given) | 5.72% |
| CCCCCCCCCCOC(C)=O | 3.38% |
| COP(=O)(O)OP(=O)(O)OC | -0.96% |
| COCCc1ccccn1 | -0.944% [at 35.3 µM] |
| Cc1c(NC(=O)c2cccnc2)c(=O)n(-c2ccccc2)n1C | 2.05% [at 35.3 µM] |
| CC12CCC(C1)C(C)(C)C2O (stereo not given) | 36.7% |
| Cc1cc(C)c(C(=O)O)c(C)c1 | 0.492% |
| Cc1cc(-c2ccccc2)nnc1NCCN1CCOCC1 | 2.8% [at 35.3 µM] |
| OCC1(CO)COCOC1 | -1.19% |

From PubChem BioAssay (Tox21)
